# According to publication PMC4081100, “A DNA-binding-site landscape and regulatory network analysis for NAC transcription factors in Arabidopsis thaliana”:
# What was measured:
# Assay in all cases: universal protein binding microarray (PBM); transcription factors of Arabidopsis thaliana; high values mean tight binding
# GST-ANAC092(1-176) = target: T1, GST-ANAC092(1-176) (Arabidopsis thaliana, UniProt Q9FKA0 1-176); conditions: protein: recombinant; tags: GST; chain copies: 2; dsDNA, one strand shown
# T1 sequence: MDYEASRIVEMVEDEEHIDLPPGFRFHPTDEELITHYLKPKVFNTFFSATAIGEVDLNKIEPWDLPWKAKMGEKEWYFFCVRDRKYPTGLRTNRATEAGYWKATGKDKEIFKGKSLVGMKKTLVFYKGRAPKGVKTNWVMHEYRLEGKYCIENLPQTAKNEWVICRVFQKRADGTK
# Procedure, shortened: (§1)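 GST-tagged proteins (NAC-domain, full-length or DNA-binding-domain) were induced in cells, with zinc acetate supplied for zinc-finger proteins, then purified on glutathione–Sepharose 4B. Each was tested in duplicate at 200 to 500 nM final on custom all-10-mer Agilent 4 × 180K arrays rendered double-stranded by primer extension. The binding value is the normalised enrichment score (E-score) across gapped and ungapped 8-mers.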
# GST-NTL6(1-168) = GST-NTL6(1-168) (Arabidopsis thaliana, UniProt Q9SCK6 1-168); conditions: protein: recombinant; tags: GST; chain copies: 2; dsDNA, one strand shown
# Procedure, shortened: as §1
# GST-ANAC019 NAC domain = target: T2, GST-ANAC019 NAC domain (Arabidopsis thaliana, UniProt Q9C932 14-162); conditions: protein: recombinant; tags: GST; chain copies: 2; dsDNA, one strand shown
# T2 sequence: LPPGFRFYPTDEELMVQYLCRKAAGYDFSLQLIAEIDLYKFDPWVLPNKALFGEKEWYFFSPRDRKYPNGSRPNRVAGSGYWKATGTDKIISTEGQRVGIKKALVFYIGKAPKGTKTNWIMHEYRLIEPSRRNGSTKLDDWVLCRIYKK
# Procedure, shortened: as §1
# GST-ANAC055(1-171) = target: T3, GST-ANAC055(1-171) (Arabidopsis thaliana, UniProt Q9LDY8 1-171); conditions: protein: recombinant; tags: GST; chain copies: 2; dsDNA, one strand shown
# T3 sequence: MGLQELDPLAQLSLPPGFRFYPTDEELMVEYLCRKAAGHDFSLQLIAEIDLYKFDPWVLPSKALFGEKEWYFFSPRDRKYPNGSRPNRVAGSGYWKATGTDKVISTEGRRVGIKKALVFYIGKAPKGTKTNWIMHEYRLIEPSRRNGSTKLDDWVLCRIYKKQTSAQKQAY
# Procedure, shortened: as §1
# GST-ATAF1 NAC domain = target: T4, GST-ATAF1 NAC domain (Arabidopsis thaliana, UniProt Q39013 7-158); conditions: protein: recombinant; tags: GST; chain copies: 2; dsDNA, one strand shown
# T4 sequence: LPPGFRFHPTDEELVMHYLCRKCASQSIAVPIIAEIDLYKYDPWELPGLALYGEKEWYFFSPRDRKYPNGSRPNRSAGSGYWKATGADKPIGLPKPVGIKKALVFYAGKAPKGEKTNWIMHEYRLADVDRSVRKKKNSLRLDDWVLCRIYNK
# Procedure, shortened: as §1
# [1] = target: T5, GST-ANAC092(1-285) full length (Arabidopsis thaliana, UniProt Q9FKA0 1-285); conditions: protein: recombinant; tags: GST; chain copies: 2; dsDNA, one strand shown
# T5 sequence: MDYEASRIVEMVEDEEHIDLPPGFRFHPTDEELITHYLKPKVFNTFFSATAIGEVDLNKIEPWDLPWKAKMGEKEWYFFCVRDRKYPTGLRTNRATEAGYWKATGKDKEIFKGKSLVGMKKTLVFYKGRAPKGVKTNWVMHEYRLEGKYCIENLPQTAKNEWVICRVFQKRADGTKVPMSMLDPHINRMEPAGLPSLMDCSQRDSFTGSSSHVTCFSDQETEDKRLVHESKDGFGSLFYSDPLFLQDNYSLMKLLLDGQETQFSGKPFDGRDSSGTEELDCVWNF
# Procedure, shortened: as §1
# GST-NST2(1-184) = target: T6, GST-NST2(1-184) (Arabidopsis thaliana, UniProt Q9M274 1-184); conditions: protein: recombinant; tags: GST; chain copies: 2; dsDNA, one strand shown
# T6 sequence: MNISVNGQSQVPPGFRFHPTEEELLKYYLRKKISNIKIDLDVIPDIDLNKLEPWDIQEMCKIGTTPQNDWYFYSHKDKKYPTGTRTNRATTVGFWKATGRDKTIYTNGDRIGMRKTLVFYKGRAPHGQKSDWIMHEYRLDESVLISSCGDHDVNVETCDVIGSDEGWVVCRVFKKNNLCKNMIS
# Procedure, shortened: as §1
# GST-NTL8 NAC domain = target: T7, GST-NTL8 NAC domain (Arabidopsis thaliana, UniProt Q9XIN7 14-156); conditions: protein: recombinant; tags: GST; chain copies: 2; dsDNA, one strand shown
# T7 sequence: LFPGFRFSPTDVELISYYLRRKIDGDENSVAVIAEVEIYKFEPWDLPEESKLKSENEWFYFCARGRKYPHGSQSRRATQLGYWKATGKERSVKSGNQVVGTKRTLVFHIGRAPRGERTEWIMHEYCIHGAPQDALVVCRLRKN
# Procedure, shortened: as §1
# GST-SND1(1-203) = target: T8, GST-SND1(1-203) (Arabidopsis thaliana, UniProt Q9LPI7 1-203); conditions: protein: recombinant; tags: GST; chain copies: 2; dsDNA, one strand shown
# T8 sequence: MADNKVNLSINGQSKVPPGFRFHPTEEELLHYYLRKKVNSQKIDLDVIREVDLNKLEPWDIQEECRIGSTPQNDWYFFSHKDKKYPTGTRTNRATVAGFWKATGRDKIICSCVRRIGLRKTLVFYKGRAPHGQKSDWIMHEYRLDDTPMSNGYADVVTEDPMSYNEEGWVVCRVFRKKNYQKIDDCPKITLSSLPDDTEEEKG
# Procedure, shortened: as §1
# GST-VND7 NAC domain = target: T9, GST-VND7 NAC domain (Arabidopsis thaliana, UniProt Q9C8W9 9-158); conditions: protein: recombinant; tags: GST; chain copies: 2; dsDNA, one strand shown
# T9 sequence: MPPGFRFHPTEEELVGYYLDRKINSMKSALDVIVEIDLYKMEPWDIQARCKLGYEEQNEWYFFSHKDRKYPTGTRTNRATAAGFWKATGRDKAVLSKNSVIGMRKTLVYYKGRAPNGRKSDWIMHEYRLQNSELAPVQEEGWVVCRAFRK
# Procedure, shortened: as §1
# GST-WRKY1(266-371) = GST-WRKY1(266-371) (Arabidopsis thaliana, UniProt Q9SI37 266-371); conditions: protein: recombinant; tags: GST; dsDNA, one strand shown
# Procedure, shortened: as §1
# GST-NAP(1-166) = target: T10, GST-NAP(1-166) (Arabidopsis thaliana, UniProt O49255 1-166); conditions: protein: recombinant; tags: GST; chain copies: 2; dsDNA, one strand shown
# T10 sequence: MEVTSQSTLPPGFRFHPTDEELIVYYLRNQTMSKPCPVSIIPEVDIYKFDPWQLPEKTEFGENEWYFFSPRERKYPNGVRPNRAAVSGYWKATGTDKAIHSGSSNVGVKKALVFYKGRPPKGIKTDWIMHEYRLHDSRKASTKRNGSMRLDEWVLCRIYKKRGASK
# Procedure, shortened: as §1
# Sequence of GST-WRKY1(266-371) (Q9SI37 266-371): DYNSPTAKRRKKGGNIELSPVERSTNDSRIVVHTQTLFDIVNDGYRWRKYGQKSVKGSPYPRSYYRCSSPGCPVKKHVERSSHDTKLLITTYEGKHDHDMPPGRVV
# Sequence of GST-NTL6(1-168) (Q9SCK6 1-168): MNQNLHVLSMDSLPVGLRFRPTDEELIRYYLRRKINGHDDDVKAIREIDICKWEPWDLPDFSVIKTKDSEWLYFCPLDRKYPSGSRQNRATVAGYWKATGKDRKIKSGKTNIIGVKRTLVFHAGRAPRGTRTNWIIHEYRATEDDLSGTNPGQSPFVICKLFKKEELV
Sequence,binding signal (GST-ANAC092(1-176)) [E-score],binding signal (GST-NTL6(1-168)) [E-score],binding signal (GST-ANAC019 NAC domain) [E-score],binding signal (GST-ANAC055(1-171)) [E-score],binding signal (GST-ATAF1 NAC domain) [E-score],binding signal [1] [E-score],binding signal (GST-NST2(1-184)) [E-score],binding signal (GST-NTL8 NAC domain) [E-score],binding signal (GST-SND1(1-203)) [E-score],binding signal (GST-VND7 NAC domain) [E-score],binding signal (GST-WRKY1(266-371)) [E-score],binding signal (GST-NAP(1-166)) [E-score]
CCCCACCC,0.209,0.274,0.177,0.0515,0.234,0.278,0.182,0.277,0.272,0.171,–,–
GGCGTCAA,–,–,–,–,–,–,–,–,0.0673,–,0.401,–
CGTAGACC,–,–,–,–,–,–,–,–,0.0522,–,0.434,–
AGGAAAGC,0.23,0.253,0.214,0.119,0.124,0.0813,0.0888,0.436,0.188,0.177,–,0.0763
GAAGGAAA,0.243,0.455,0.118,0.184,0.096,0.131,0.214,0.485,0.234,0.108,–,–
AGGGGAAA,0.191,0.14,0.112,–,–,0.0577,–,0.412,0.0998,0.132,–,0.101
CCACGCCA,0.372,–,0.0852,0.0687,0.145,0.415,0.0528,–,0.141,0.102,–,0.0773
TGACCGAA,–,–,–,–,–,–,–,–,0.0502,–,0.459,–
CGTTGACA,–,–,–,–,–,–,–,–,0.0727,–,0.464,–
